# PubChem BioAssay
# For some assays here: Potency and affinity values are given separately. Calls of active or inactive are those of the source. Entries that show only a call come without a potency. No rule for the calls is given here.
# Target: Plasmodium falciparum protein kinase 6 (PK6, PF3D7_1337100) (UniProt Q8IDW1)
# Experiment: PfPK6 kinase inhibitors, biochemical, TCAMS library (AID 1159586)
# Conditions: recombinant PfPK6, Kinase-Glo ATP depletion luminescence
# Sequence of Plasmodium falciparum protein kinase 6 (PK6, PF3D7_1337100) (Q8IDW1 1-305): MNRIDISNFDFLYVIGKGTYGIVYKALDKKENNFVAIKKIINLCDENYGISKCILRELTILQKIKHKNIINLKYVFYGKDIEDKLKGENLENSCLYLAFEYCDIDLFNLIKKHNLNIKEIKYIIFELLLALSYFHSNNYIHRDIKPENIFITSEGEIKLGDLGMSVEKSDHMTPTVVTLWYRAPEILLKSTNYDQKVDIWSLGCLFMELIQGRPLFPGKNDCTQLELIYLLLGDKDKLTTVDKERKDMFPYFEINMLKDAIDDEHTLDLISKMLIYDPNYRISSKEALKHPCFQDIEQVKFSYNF
row,SMILES,outcome
1,CCN(CC)CCCNC(=O)/C(=C/C=C/c1cc2cc(Cl)c(Cl)cc2[nH]1)OC,inactive
2,O=C1OC2(CN1CC1CCN(Cc3ccc(-n4ccnc4)cc3)C1)c1ccccc1-c1ccccc12 (stereo not given),inactive
3,Cc1ccc(NC(=O)c2ccc3ncccc3c2)cc1OC1CCN(CCC(C)C)CC1,inactive
4,Nc1ncc(-c2ccc(F)cc2)cc1-c1nc2ccc(Cl)cc2[nH]1,inactive
5,N#Cc1ccccc1N1CCN(C2CCC(NC(=O)c3n[nH]c4cc(C(F)(F)F)ccc34)CC2)CC1 (stereo not given),inactive
6,Cc1ccc(NC(=O)N2CCN(CCCCCNC(=O)/C=C/c3ccc(Cl)c(Cl)c3)CC2)cc1C,inactive
7,Cc1nnc(NC(=O)c2cn(-c3ccccc3)nc2-c2ccccc2C)o1,inactive
8,CN1CCN(c2cc3c(cc2Cl)CCN3C(=O)Nc2ccc(NC(=O)c3ccc(C(F)(F)F)cc3)cc2)CC1,inactive
9,Cc1ccc(-c2ccc3c(c2)C=C(C(=O)NC2CCN(CCNC(=O)c4cccs4)CC2)CCC3)cc1,inactive
10,COC(=O)c1ccc(NC(=O)Nc2ccc(Cn3ncc(N4CCCNCC4)c(Cl)c3=O)cc2)cc1,inactive
11,CC1(C)N=C(N)N=C(N)N1OCCCOc1cc(Cl)cc(Cl)c1,inactive
12,O=C(Nc1ccc2ccccc2c1)c1ccc(CN2CCC(Cc3ccccc3)CC2)cc1,inactive
13,Cc1cc2c(cc1Cl)N(C(=O)Nc1cc(F)cc(-c3cncnc3)c1)CC2,inactive
14,COc1ccc(C2=CCN(c3ccc(Cl)c(Cl)c3)C2=O)cc1OCCN1CCCCC1,inactive
15,COc1ccc(CNC(=O)c2cnc3c(O)cccc3c2Nc2cccc(NC(=O)c3ccc(Cl)c([N+](=O)[O-])c3)c2)cc1,inactive
16,C=CCN1C(=O)C(=Cc2cc(Br)ccc2O)SC1=Nc1ccccc1,inactive
17,O=C(Nc1ccc(F)cc1)NC1CCN(c2ccnc3cc(Cl)ccc23)C1 (stereo not given),inactive
18,CC(C)c1ccc(CN2CCC(NC(=O)c3ccc(-c4cccc(F)c4)s3)CC2)cc1,inactive
19,O=C(Nc1ccc(OC2CCN(Cc3ccccc3)C2)c(Cl)c1)c1ccco1 (stereo not given),inactive
20,CN1CCN(Cc2cccc(-c3cc4nccc(Nc5ccc(Oc6ccccc6)cc5)c4cc3Cl)c2)CC1,inactive

row,SMILES,outcome
1,COc1ccc(CC(=O)NC(CCCN2CCC(c3ccccc3)CC2)c2ccc(Cl)c(Cl)c2)cc1OC (stereo not given),inactive
2,NC1CCN(Cc2cccc(-c3cccc(-c4nc5ccccc5[nH]4)c3)c2)C1 (stereo not given),inactive
3,COc1c(Br)cc(Br)cc1C(C)=O,inactive
4,N[C@@H](CCNC1CCN(c2cccc(C(F)(F)F)c2)CC1)Cc1ccc(F)c(F)c1,inactive
5,COc1ccc(CN2CCCN(Cc3cccc(NC(=O)c4ccc(Cl)c(Cl)c4)c3)CC2)cc1,inactive
6,CN(C)CCOc1cc(O)c2c(c1)OC(C)(C)C=C2c1cccs1,inactive
7,COc1nc(-n2ccc(=N)cc2)nc2ccccc12,inactive
8,CCC(C)C(COC(=O)c1cc(OC)c(OC)c(OC)c1)N(C)CCN(C)C(COC(=O)c1cc(OC)c(OC)c(OC)c1)C(C)CC (stereo not given),inactive
9,CSc1ccc(C=CC(=O)NC(=O)c2ccccc2O)cc1,inactive
10,O=C(N[C@@H](CC1CCCCC1)C(=O)NCc1cccc2ccccc12)c1ccc(O)c(-c2ccc(Cl)c(Cl)c2)c1,inactive
11,Cc1ccc(C(C)C)c(Oc2cnc(NC(CO)c3ccccc3)nc2N)c1 (stereo not given),inactive
12,CS(=O)(=O)CCNCc1nc(-c2ccc3c(=O)[nH]cnc3c2)cs1,inactive
13,CN1CCN(c2cccc(-c3nnc(-c4ccc(OCC(=O)NCc5ccc(C(F)(F)F)cc5)c([N+](=O)[O-])c4)o3)c2)CC1,inactive
14,COC(=O)c1sc2ccccc2c1NC(=O)c1ccc(C)c(C)c1,inactive
15,c1ccc(CN2CCN(c3cc(-c4cncc(-c5ccccc5)c4)nc(-c4ccccc4)n3)CC2)cc1,inactive
16,CCC(C)CN1CCN(c2ccc(NC(=O)c3cccs3)cc2)CC1C (stereo not given),inactive
17,COc1ccc2nc3cc(Cl)ccc3c(Nc3ccc(O)c(CN4CC5CCC(CC5)C4)c3)c2c1,inactive
18,CC(C)(O)CC(C)(C)c1cc(Cl)ccc1O,inactive
19,COc1ccc(NS(=O)(=O)c2ccc(C(=O)Nc3ccc(OC(F)(F)F)cc3)cc2)cc1N1CCN(CC2CC2)CC1,inactive
20,COc1ccc2nccc([C@@H](O)CN3CCC(NC(=O)c4cc5cccnc5[nH]4)CC3)c2c1,inactive

# Target: Protein kinase 7 (PK7), Plasmodium falciparum 3D7 (PF3D7_0213400) (UniProt Q7YTF7)
# Sequence (Q7YTF7 1-343): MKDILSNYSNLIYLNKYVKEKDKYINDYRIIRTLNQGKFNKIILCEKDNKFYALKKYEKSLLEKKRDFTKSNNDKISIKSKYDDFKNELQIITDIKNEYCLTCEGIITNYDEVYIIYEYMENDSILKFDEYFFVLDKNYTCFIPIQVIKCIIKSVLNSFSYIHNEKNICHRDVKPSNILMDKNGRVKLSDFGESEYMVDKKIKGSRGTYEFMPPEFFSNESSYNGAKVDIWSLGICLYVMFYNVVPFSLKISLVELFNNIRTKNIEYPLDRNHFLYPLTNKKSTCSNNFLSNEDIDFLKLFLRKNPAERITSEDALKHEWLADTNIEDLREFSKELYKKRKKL
# Experiment: inhibition of Plasmodium PK7 catalytic activity – biochemical, TCAMS antimalarial set, Kinase-Glo luminescence (AID 1159587)
# Conditions: recombinant PfPK7, Kinase-Glo ATP depletion luminescence
row,SMILES,outcome
1,CCN(CC)CCCNC(=O)/C(=C/C=C/c1cc2cc(Cl)c(Cl)cc2[nH]1)OC,inactive
2,O=C1OC2(CN1CC1CCN(Cc3ccc(-n4ccnc4)cc3)C1)c1ccccc1-c1ccccc12 (stereo not given),inactive
3,Cc1ccc(NC(=O)c2ccc3ncccc3c2)cc1OC1CCN(CCC(C)C)CC1,inactive
4,Nc1ncc(-c2ccc(F)cc2)cc1-c1nc2ccc(Cl)cc2[nH]1,inactive
5,N#Cc1ccccc1N1CCN(C2CCC(NC(=O)c3n[nH]c4cc(C(F)(F)F)ccc34)CC2)CC1 (stereo not given),inactive
6,Cc1ccc(NC(=O)N2CCN(CCCCCNC(=O)/C=C/c3ccc(Cl)c(Cl)c3)CC2)cc1C,inactive
7,Cc1nnc(NC(=O)c2cn(-c3ccccc3)nc2-c2ccccc2C)o1,inactive
8,CN1CCN(c2cc3c(cc2Cl)CCN3C(=O)Nc2ccc(NC(=O)c3ccc(C(F)(F)F)cc3)cc2)CC1,inactive
9,Cc1ccc(-c2ccc3c(c2)C=C(C(=O)NC2CCN(CCNC(=O)c4cccs4)CC2)CCC3)cc1,inactive
10,COC(=O)c1ccc(NC(=O)Nc2ccc(Cn3ncc(N4CCCNCC4)c(Cl)c3=O)cc2)cc1,inactive
11,CC1(C)N=C(N)N=C(N)N1OCCCOc1cc(Cl)cc(Cl)c1,inactive
12,O=C(Nc1ccc2ccccc2c1)c1ccc(CN2CCC(Cc3ccccc3)CC2)cc1,inactive
13,Cc1cc2c(cc1Cl)N(C(=O)Nc1cc(F)cc(-c3cncnc3)c1)CC2,inactive
14,COc1ccc(C2=CCN(c3ccc(Cl)c(Cl)c3)C2=O)cc1OCCN1CCCCC1,inactive
15,COc1ccc(CNC(=O)c2cnc3c(O)cccc3c2Nc2cccc(NC(=O)c3ccc(Cl)c([N+](=O)[O-])c3)c2)cc1,inactive
16,C=CCN1C(=O)C(=Cc2cc(Br)ccc2O)SC1=Nc1ccccc1,inactive
17,O=C(Nc1ccc(F)cc1)NC1CCN(c2ccnc3cc(Cl)ccc23)C1 (stereo not given),inactive
18,CC(C)c1ccc(CN2CCC(NC(=O)c3ccc(-c4cccc(F)c4)s3)CC2)cc1,inactive
19,O=C(Nc1ccc(OC2CCN(Cc3ccccc3)C2)c(Cl)c1)c1ccco1 (stereo not given),inactive
20,CN1CCN(Cc2cccc(-c3cc4nccc(Nc5ccc(Oc6ccccc6)cc5)c4cc3Cl)c2)CC1,inactive

row,SMILES,outcome
1,COc1ccc(CC(=O)NC(CCCN2CCC(c3ccccc3)CC2)c2ccc(Cl)c(Cl)c2)cc1OC (stereo not given),inactive
2,NC1CCN(Cc2cccc(-c3cccc(-c4nc5ccccc5[nH]4)c3)c2)C1 (stereo not given),inactive
3,COc1c(Br)cc(Br)cc1C(C)=O,inactive
4,N[C@@H](CCNC1CCN(c2cccc(C(F)(F)F)c2)CC1)Cc1ccc(F)c(F)c1,inactive
5,COc1ccc(CN2CCCN(Cc3cccc(NC(=O)c4ccc(Cl)c(Cl)c4)c3)CC2)cc1,inactive
6,CN(C)CCOc1cc(O)c2c(c1)OC(C)(C)C=C2c1cccs1,inactive
7,COc1nc(-n2ccc(=N)cc2)nc2ccccc12,inactive
8,CCC(C)C(COC(=O)c1cc(OC)c(OC)c(OC)c1)N(C)CCN(C)C(COC(=O)c1cc(OC)c(OC)c(OC)c1)C(C)CC (stereo not given),inactive
9,CSc1ccc(C=CC(=O)NC(=O)c2ccccc2O)cc1,inactive
10,O=C(N[C@@H](CC1CCCCC1)C(=O)NCc1cccc2ccccc12)c1ccc(O)c(-c2ccc(Cl)c(Cl)c2)c1,inactive
11,Cc1ccc(C(C)C)c(Oc2cnc(NC(CO)c3ccccc3)nc2N)c1 (stereo not given),inactive
12,CS(=O)(=O)CCNCc1nc(-c2ccc3c(=O)[nH]cnc3c2)cs1,inactive
13,CN1CCN(c2cccc(-c3nnc(-c4ccc(OCC(=O)NCc5ccc(C(F)(F)F)cc5)c([N+](=O)[O-])c4)o3)c2)CC1,inactive
14,COC(=O)c1sc2ccccc2c1NC(=O)c1ccc(C)c(C)c1,inactive
15,c1ccc(CN2CCN(c3cc(-c4cncc(-c5ccccc5)c4)nc(-c4ccccc4)n3)CC2)cc1,inactive
16,CCC(C)CN1CCN(c2ccc(NC(=O)c3cccs3)cc2)CC1C (stereo not given),inactive
17,COc1ccc2nc3cc(Cl)ccc3c(Nc3ccc(O)c(CN4CC5CCC(CC5)C4)c3)c2c1,inactive
18,CC(C)(O)CC(C)(C)c1cc(Cl)ccc1O,inactive
19,COc1ccc(NS(=O)(=O)c2ccc(C(=O)Nc3ccc(OC(F)(F)F)cc3)cc2)cc1N1CCN(CC2CC2)CC1,inactive
20,COc1ccc2nccc([C@@H](O)CN3CCC(NC(=O)c4cc5cccnc5[nH]4)CC3)c2c1,inactive
